Where “and” joins values, the source holds several entries; their conditions need not be identical. Equal entries are not always repeated. Some structures have more than one record in an assay (separate samples or runs), and their calls can disagree. Calls of active or inactive are those of the source. Rule for the calls: active = hit-call score of the fitted dose curve at least 0.9, where 1 is the maximum; inactive = score below 0.9.
Target: Signal transducer and activator of transcription 3 (Homo sapiens) (UniProt P40763)
Sequence (P40763 whole entry, looked up): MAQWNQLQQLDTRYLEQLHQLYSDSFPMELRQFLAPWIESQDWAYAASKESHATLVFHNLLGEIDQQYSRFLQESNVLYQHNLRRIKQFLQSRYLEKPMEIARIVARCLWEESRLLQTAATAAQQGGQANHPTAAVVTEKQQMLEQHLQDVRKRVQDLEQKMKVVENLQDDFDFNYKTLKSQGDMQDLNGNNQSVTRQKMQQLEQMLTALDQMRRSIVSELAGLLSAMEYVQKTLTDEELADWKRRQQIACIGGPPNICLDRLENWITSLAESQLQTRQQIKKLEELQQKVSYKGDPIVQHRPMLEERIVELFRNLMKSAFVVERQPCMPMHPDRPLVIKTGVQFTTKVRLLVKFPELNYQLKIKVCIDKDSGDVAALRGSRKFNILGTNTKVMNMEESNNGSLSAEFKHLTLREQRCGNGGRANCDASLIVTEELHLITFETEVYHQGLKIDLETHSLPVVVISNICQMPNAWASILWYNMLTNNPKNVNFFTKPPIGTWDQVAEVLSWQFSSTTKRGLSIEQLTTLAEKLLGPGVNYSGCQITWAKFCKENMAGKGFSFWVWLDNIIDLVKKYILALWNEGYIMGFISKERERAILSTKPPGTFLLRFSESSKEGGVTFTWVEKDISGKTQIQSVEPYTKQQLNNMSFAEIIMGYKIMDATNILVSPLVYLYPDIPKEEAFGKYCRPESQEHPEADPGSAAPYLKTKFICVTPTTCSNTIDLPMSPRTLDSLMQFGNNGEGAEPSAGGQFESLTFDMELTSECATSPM
Assay: ATG_STAT3_CIS: Attagene CIS-FACTORIAL HepG2 Assay for human Signal Transducer and Activator of Transcription 3 (STAT3) (AID 2282963)
Settings: HepG2, Attagene cis-factorial STAT3 reporter transcription; actives raise or lower the signal
Experimental: ATG_CIS is a cell-based, multiplexed-readout assay that uses HepG2, a human liver cell line, with measurements taken at 24 hours after chemical dosing in a 24-well plate.ATG_STAT3_CIS is one of 52 assay component(s) measured or calculated from the ATG_CIS assay. It is designed to make measurements of mRNA induction, a form of inducible reporter, as detected with fluorescence intensity signals by Reverse transcription polymerase chain reaction (RT-PCR) and Capillary electrophoresis technology.Data from the assay component ATG_STAT3_CIS was analyzed into 1 assay endpoint. This assay endpoint, ATG_STAT3_CIS, was analyzed with bidirectional fitting relative to DMSO as the negative control and baseline of activity. Using a type of inducible reporter, measures of mRNA for gain or loss-of-signal activity can be used to understand the reporter gene at the transcription factor-level as they relate to the gene STAT3. Furthermore, this assay endpoint can be referred to as a primary readout, because this assay has produced multiple assay endpoints where this one serves a reporter gene function. To generalize the intended target to other relatable targets, this assay endpoint is annotated to the dna binding intended target family, where the subfamily is stat protein.
Human liver HepG2 cells are transiently transfected with multiple reporter transcription units (MRTUs) in 6-well plates using FuGene 6 reagent (Roche; 3 ml FuGene/1 mg DNA). The MRTU constructs are regulated by a cis-regulating element (promoter). […] A major difference between the CIS and TRANS system is that in CIS activities of endogenous TFs are measured, whereas the TRANS assay evaluates changes in activities of exogenous, chimeric NR-Gal4 proteins. […] At the end of 24 hour incubation, total RNA was isolated using TriZol reagent (Invitrogen). The isolated RNA is then reverse-transcribed using oligo(dT) primer and Mo-MLV reverse transcriptase (Invitrogen) with DNAse I (Ambion) treatment for 30 min. The one-tenth of the produced cDNA was amplified by PCR using Taq DNA polymerase (Invitrogen) and two reporter sequence-specific primers. The PCR products were fluorescently labeled by primer extension with 6-arboxyfluorescein (6-FAM) 5'-labeled reporter sequence-specific primer (2 min at 95 C, 20 s at 68 C and 10 min at 72 C) and these products were digested with 5U of HpaI (New England Biolabs) for 2h at 37 C. The fragments were purified using Qiaquick PCR columns (Qiagen), analyzed on an ABI 3130xL genetic analyzer (Applied Biosystems) with peak positions identified by using a set of X-rhodamine (ROX)-labeled MapMarker1000 molecular weight standards (BioVentures). The raw capillary electrophoresis data was processed using Attagraph software (Attagene).

| SMILES | outcome | AC50 |
| --- | --- | --- |
| CCOC(=O)COC(=O)c1ccccc1C(=O)OCC | inactive |  |
| O=c1cc[nH]cc1 | inactive |  |
| CCOCC(C)O (stereo not given) | inactive |  |
| CC(O)CNCC(C)O (stereo not given) | inactive |  |
| O=C1OC2(c3ccc(O)cc3Oc3cc(O)ccc32)c2ccccc21 | inactive |  |
| CCCCN(CCO)CCO | inactive |  |
| [Na+] | inactive |  |
| C1COCO1 | inactive |  |
| CCCCCCCCCOS(=O)(=O)O | inactive |  |
| CC/C=C\CCOC(C)OCC (stereo not given) | inactive |  |
| Nc1ccc(N)c([N+](=O)[O-])c1 | inactive |  |
| CC1(C)CC(=O)CC(C)(C)N1 | inactive |  |
| CC/C(=C(\c1ccccc1)c1ccc(OCCN(C)C)cc1)c1ccccc1 | inactive |  |
| CC(C)C(=O)c1ccccc1 | inactive |  |
| O=C(C=Cc1ccccc1)OCCCc1ccccc1 | inactive |  |
| CCO[Si](CC)(OCC)OCC | inactive |  |
| ClCCOCCOCCCl | inactive |  |
| CC(C)=CCCC(C)=CC(=O)O | inactive |  |
| CN1CCc2cccc3c2[C@H]1Cc1ccc(O)c(O)c1-3 | inactive |  |
| COc1ccc(C(C)=O)cc1 | inactive |  |

| SMILES | outcome | AC50 |
| --- | --- | --- |
| CCCCCCOC(C)=O | inactive |  |
| CC(=O)C1C(=O)C=C(C)OC1=O (stereo not given) | inactive |  |
| C=COCC1CCC(COC=C)CC1 (stereo not given) | inactive |  |
| CCCCCCCCCCCCN1CCOCC1 | inactive |  |
| C#C[C@]1(O)CC[C@H]2[C@@H]3CCc4cc(O)ccc4[C@H]3CC[C@@]21C | inactive | 68 µM (active) and 155 µM (active) |
| Cc1cc(O)c(C)c(C)c1O | inactive |  |
| CC(C)C(=O)OCC=Cc1ccccc1 | inactive |  |
| CCCc1ccc(N)cc1 | inactive |  |
| C=C(C)C(=O)OCCC(C)OC(=O)C(=C)C (stereo not given) | inactive |  |
| COC(=O)c1ccc(C(=O)OC)cc1 | inactive |  |
| COc1cc(OC)c2ccc(=O)oc2c1 | inactive |  |
| CCCCOCCOC(=O)c1ccccc1C(=O)OCCOCCCC | inactive |  |
| CC(=O)OC(C)(C)C1CC=C(C)CC1 (stereo not given) | inactive |  |
| CNC(=C[N+](=O)[O-])NCCSCc1ccc(CN(C)C)o1 | inactive |  |
| CCOC(=O)CC(C)C | inactive |  |
| CC(=N[Si](C)(C)C)O[Si](C)(C)C | inactive |  |
| C=C(C)C(=O)OCCN(C)C | inactive |  |
| CCCOC(=O)CC | inactive |  |
| CC1(C)CC(N)CC(C)(CN)C1 (stereo not given) | inactive |  |
